High-throughput results as filed in PubChem BioAssay.
IL-1B inflam inh: inflammasome signaling inhibition, IL-1 beta readout. THP-1 LPS/ATP IL-1B secretion, AlphaLISA, 16 h; hits give low values. activity change, % at 57.5 µM. actives 4.7% (n = 360,000). AID 743279; in the data active means activity change below about -50%; inconclusive means mostly about -30% to -49%; further: on the % scale 0 is the no-effect control and ±100 the full control effect
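THP-1 cells pretreated 1 hr with compounds (up to 57.5 uM final), then stimulated with LPS (250 ng/mL final) plus ATP (1.25 mM final); secreted IL-1B measured by AlphaLISA after 16 hr, decreased signal indicating inhibition.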
HepG2 viability: counter-screen for TGF-b inhibitors: cytotoxicity in HepG2 cells | Potency, µM (doses to about 46.1 µM), for inactives: top-dose activity change, negative = cytotoxicity, most hits filed as cytotoxic | actives 0.76% (n = 410,000) | HepG2 CAGA-GFP viability, ATP luminescence, 18 h; further: potency means the concentration at half of the fitted maximal effect
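CellTiter-Glo luminescence gave cytotoxicity after 18 hours at 37 degrees C. The cells were HepG2 CAGA-GFP in 1% FBS DMEM, stimulated with 500 pg/mL TGF-beta after compound addition. %Activity was normalised to no-cell wells (complete cell-killing) and DMSO (no toxicity), and curves were fitted and classified.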
TDP1 block: TDP1 (human) enzyme inhibition. Q9NUW8. recombinant TDP1, AlphaScreen DNA substrate cleavage. Potency, µM (top dose mostly 130 µM), for inactives: top-dose activity change, negative = inhibition, most hits filed as inhibitors. actives 0.28% (n = 350,000). AID 485290; further: potency means the concentration at half of the fitted maximal effect; on the % scale 0 is the no-effect control and ±100 the full control effect; nearly all actives have a fitted effect of over 40% in size
Target sequence (Q9NUW8 whole entry, looked up): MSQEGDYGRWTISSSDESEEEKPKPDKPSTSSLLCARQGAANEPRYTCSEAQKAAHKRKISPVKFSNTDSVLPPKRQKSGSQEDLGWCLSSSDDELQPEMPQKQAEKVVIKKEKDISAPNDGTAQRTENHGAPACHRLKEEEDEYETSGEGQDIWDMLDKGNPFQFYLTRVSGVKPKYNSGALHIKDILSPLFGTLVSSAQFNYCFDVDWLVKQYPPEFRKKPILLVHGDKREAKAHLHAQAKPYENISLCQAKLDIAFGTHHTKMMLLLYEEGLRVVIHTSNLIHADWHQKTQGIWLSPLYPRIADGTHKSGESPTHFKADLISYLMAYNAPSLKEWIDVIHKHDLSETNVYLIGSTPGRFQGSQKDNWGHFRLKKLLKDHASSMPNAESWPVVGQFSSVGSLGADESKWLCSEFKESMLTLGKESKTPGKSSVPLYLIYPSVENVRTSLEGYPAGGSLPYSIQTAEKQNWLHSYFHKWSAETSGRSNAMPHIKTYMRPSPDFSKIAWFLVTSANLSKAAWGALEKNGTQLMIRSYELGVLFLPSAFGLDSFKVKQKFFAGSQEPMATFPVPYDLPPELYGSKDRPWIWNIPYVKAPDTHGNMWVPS
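Here, a 5' biotin and 3' phosphotyrosine-FITC DNA oligonucleotide reports Tdp1 activity: intact substrate bridges AlphaScreen beads, while cleavage leaves a 3' phosphate and drops signal. All incubations at room temperature.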
TDP1 cell noCPT: qHTS for Inhibitors of human tyrosyl-DNA phosphodiesterase 1 (TDP1): qHTS in cells in absence of CPT; DT40 Tdp1-/- hTDP1 cells, no CPT, ATP luminescence, 48 h; Potency, µM (top dose mostly 46.2 µM), for the others: at the top dose activity change, negative = growth inhibition, actives largely listed as inhibitors; actives 15% (n = 420,000); further: potency means the concentration at half of the fitted maximal effect; on the % scale 0 is the no-effect control and ±100 the full control effect; nearly all actives have a fitted effect of over 55% in size
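Luminescent ATP content (CellTiter-Glo) served as the growth readout. Knockout chicken DT40 cells expressing human TDP1 were exposed to compounds without camptothecin for a minimum 48 hr at 37 °C.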
DT40 TDP1 CPT: growth inhibition of DT40 Tdp1-/-;hTDP1 cells with camptothecin (screen for TDP1 inhibitors); chicken DT40 Tdp1-/-;hTDP1 cells + 20 nM CPT, ATP luminescence, 48 h; AID 686979; Potency, µM (titrated, usually from 46.2 µM), without a hit: top-dose activity change, negative = growth inhibition, most hits filed as inhibitors; actives 12% (n = 420,000); further: potency means the concentration at half of the fitted maximal effect; on the % scale 0 is the no-effect control and ±100 the full control effect; nearly all actives have a fitted effect of over 55% in size
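Cell growth measured by CellTiter-Glo luminescence after a minimum 48 h, 37 C compound exposure with 20 nM CPT in Tdp1-knockout DT40 cells stably expressing hTDP1, seeded 400/well; qHTS titration format.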
TGFb SMAD3 inh: TGF-b pathway inhibition. HepG2 CAGA-GFP TGF-b/SMAD3 reporter, GFP fluorescence, 18 h; TGF-beta stimulated, 500 pg/mL final. Potency, µM (top dose mostly 46.1 µM), inactives show at the top dose activity, negative = inhibition, actives largely listed as inhibitors. actives 1.2% (n = 410,000); further: potency means the concentration at half of the fitted maximal effect; on the % scale 0 is the no-effect control and ±100 the full control effect; nearly all actives have a fitted effect of over 65% in size
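HEPG2 CAGA-GFP cells (1000/well, DMEM with 1% FBS) were pre-incubated 2 h at 37 degrees C, given compound by pin tool, then stimulated with TGF-beta at 500 pg/mL final for 18 h before per-cell GFP fluorescence imaging.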
Active calls of the source: *; [ ] = another dose, or the depositor's remark. Most compounds without a hit are left out; they make up all but 19% or so of the library. Unless noted, the call rests on the fitted dose curve; in most records, active means well fitted curve in the direction sought with a large enough effect; inconclusive means small, poorly fitted or top-dose-only effect, or another doubt; inactive means no such curve, though single readings can be large; an effect the other way counts as inactive or inconclusive.

`O=[N+]([O-])c1ccc(N2CCN(C(=S)Nc3ccc(F)cc3F)CC2)cc1` gave IL-1B inflam inh -8.4, HepG2 viability 0.0%, TDP1 block 0.0%, TDP1 cell noCPT 8.2µM*, DT40 TDP1 CPT 6.51µM* and TGFb SMAD3 inh -1.8%.
CC(C)CC(=O)NC(=S)Nc1ccc(S(=O)(=O)N2CCCC2)cc1 was read as IL-1B inflam inh 2.2, HepG2 viability -16.6%, TDP1 block -3.7%, TDP1 cell noCPT inconclusive, DT40 TDP1 CPT inconclusive and TGFb SMAD3 inh -27.3%.
Screening COC(=O)c1cc(=O)n(Cc2ccc3c(c2)OCO3)c(=Nc2ccccc2)s1 returned IL-1B inflam inh 11.8, HepG2 viability 2.6%, TDP1 block 8.7%, TDP1 cell noCPT inconclusive, DT40 TDP1 CPT 11.6% and TGFb SMAD3 inh -23.2%.
`COc1ccc(NC(=O)CSc2nc3ccccc3nc2N2CCOCC2)cc1` gave IL-1B inflam inh -22.2, HepG2 viability -17.2%, TDP1 cell noCPT -25.7%, DT40 TDP1 CPT -8.6% and TGFb SMAD3 inh -0.8%.
COc1ccccc1N1CCN(C(=O)COc2cc(C)ccc2C)CC1 was read as IL-1B inflam inh -3.1, HepG2 viability -19.1%, TDP1 block 4.5%, TDP1 cell noCPT 16.4µM*, DT40 TDP1 CPT inconclusive and TGFb SMAD3 inh -1.5%.
`O=C(NCc1ccc(C(F)(F)F)cc1)C1CC(c2ccc(C(F)(F)F)cc2)=NO1` (centres undefined) gave IL-1B inflam inh 37.3, HepG2 viability -24.4%, TDP1 cell noCPT 13µM*, DT40 TDP1 CPT 23.1µM* and TGFb SMAD3 inh -18.4%.
Cc1oc(-c2ccccc2F)nc1CS(=O)(=O)CC(=O)NCc1ccccc1Cl was read as IL-1B inflam inh 70.4, HepG2 viability -13.6%, TDP1 cell noCPT -25.8%, DT40 TDP1 CPT inconclusive and TGFb SMAD3 inh 1.3%.
Cc1cc(NC(=O)Nc2nnc(N(C)Cc3ccccc3)s2)ccc1Br was read as HepG2 viability -28.0%, TDP1 block 2.9%, TDP1 cell noCPT inconclusive, DT40 TDP1 CPT inconclusive and TGFb SMAD3 inh 121.4%.
CCCCCCCC1=Cc2ccccc2C(CC(C)=O)N1C(=O)OC (centres undefined) was read as TDP1 block 6.3%[21 µM].
Screening N[C@H](C(=O)O)c1cc(O)cc(O)c1 returned TDP1 block 4.3%[56.1 µM], TDP1 cell noCPT -8.4% and DT40 TDP1 CPT inconclusive.
`O=C(N/N=C/c1cccc(C(F)(F)F)c1)c1cc2c(s1)-c1ccccc1CC2` gave IL-1B inflam inh 0.0, HepG2 viability 8.3%, TDP1 block 2.8%, TDP1 cell noCPT inconclusive, DT40 TDP1 CPT inconclusive and TGFb SMAD3 inh -3.1%.
Screening COC(=O)C[C@H]1c2ccccc2S(=O)(=O)N1Cc1ccc(OC)cc1 returned IL-1B inflam inh 17.1, HepG2 viability 1.6%, TDP1 cell noCPT inconclusive, DT40 TDP1 CPT inconclusive and TGFb SMAD3 inh 3.2%.
For CCCCc1ccc(NC(=O)CSc2nc3ccccc3nc2N2CCOCC2)cc1 the results were HepG2 viability -2.4%, TDP1 block -2.1%, TDP1 cell noCPT 25.9µM*, DT40 TDP1 CPT inconclusive and TGFb SMAD3 inh 6.0%.
Screening O=C(NCC(c1cccs1)N1CCOCC1)c1ccc(Cl)nc1 (centres undefined) returned IL-1B inflam inh 28.7, HepG2 viability -1.1%, TDP1 block 0.0%, TDP1 cell noCPT 16.2%, DT40 TDP1 CPT -9.3% and TGFb SMAD3 inh 3.3%.
CN1CCN(C(=O)c2cnn(-c3ccccc3)c2C2CCN(C(=O)OC(C)(C)C)CC2)CC1 was read as HepG2 viability -14.7%, TDP1 block 0.0%, TDP1 cell noCPT -10.0%, DT40 TDP1 CPT -3.1% and TGFb SMAD3 inh 0.0%.
C[C@@H](NC(=O)[C@H]1O[C@@H](n2cnc3c(N)ncnc32)[C@H](O)[C@@H]1O)c1cccc2ccccc12 was read as IL-1B inflam inh inconclusive, HepG2 viability -46.4%, TDP1 cell noCPT -12.4%, DT40 TDP1 CPT -19.6% and TGFb SMAD3 inh -19.9%.
For CC(=O)Nc1nc(C)cs1 the results were IL-1B inflam inh 23.0, HepG2 viability -1.6%, TDP1 block -2.9%, TDP1 cell noCPT -10.7%, DT40 TDP1 CPT -12.2% and TGFb SMAD3 inh 10.2%.
COc1ccc(Nc2cc(C)nc3nc(C)nn23)cc1Cl was read as IL-1B inflam inh -21.2, HepG2 viability -4.2%, TDP1 block 3.9%, TDP1 cell noCPT -12.8%, DT40 TDP1 CPT -18.4% and TGFb SMAD3 inh 3.4%.
`O=C(c1ccc(Cl)cc1)N1CCCCC(Cl)C1=O` (centres undefined) gave IL-1B inflam inh 0.0, HepG2 viability 5.3%, TDP1 block -0.6%, TDP1 cell noCPT -5.8%, DT40 TDP1 CPT 2.7% and TGFb SMAD3 inh 5.2%.
For CCCNC(=O)C1(C)CCN(C(=O)COCc2ccccc2)C1 (centres undefined) the results were IL-1B inflam inh -56.1*, HepG2 viability -9.1%, TDP1 cell noCPT -0.3%, DT40 TDP1 CPT -4.2% and TGFb SMAD3 inh -7.1%.
Cc1ccc(C(=O)N2CCCC(C(=O)c3cc(F)ccc3F)C2)s1 (centres undefined) was read as IL-1B inflam inh -27.4, HepG2 viability -5.0%, TDP1 block 0.0%, TDP1 cell noCPT inconclusive, DT40 TDP1 CPT inconclusive and TGFb SMAD3 inh -25.5%.
`CCn1c(C(=O)NCc2ccc(F)cc2)cc2oc3ccccc3c21` gave HepG2 viability -26.0%, TDP1 block 5.1%, TDP1 cell noCPT inconclusive, DT40 TDP1 CPT 20.6µM* and TGFb SMAD3 inh inconclusive.
`CCC1CCCCN1S(=O)(=O)c1ccc(C(=O)N(CCCN(C)C)c2nc3cc4c(cc3s2)OCO4)cc1` (centres undefined) gave IL-1B inflam inh -80.3*, HepG2 viability -48.4%, TDP1 block 10.5%, TDP1 cell noCPT inconclusive, DT40 TDP1 CPT 16.4µM* and TGFb SMAD3 inh inconclusive.
`CN(C(=O)c1ccc(NC(=O)c2ccco2)cc1)c1ccccc1` gave IL-1B inflam inh -10.5, HepG2 viability 7.94µM*, TDP1 block 3.7%[56.1 µM], TDP1 cell noCPT -23.7%, DT40 TDP1 CPT inconclusive and TGFb SMAD3 inh -2.5%.
Screening Cc1ccc(Nc2nc(-c3ccccc3)nc3ccccc23)cc1 returned HepG2 viability -56.3%, TDP1 block 0.0% and TGFb SMAD3 inh inconclusive.
`COc1ccc(C(=O)NNC(=S)NC(=O)c2ccc(Br)o2)cc1OC` gave IL-1B inflam inh 50.6, HepG2 viability -28.2%, TDP1 block -2.5%, TDP1 cell noCPT inconclusive, DT40 TDP1 CPT inconclusive and TGFb SMAD3 inh -24.3%.
